The source of these data is PubChem BioAssay (EPA / NIEHS).

Where a structure was tested more than once in an assay, its records may differ in their call. The source made the active and inactive calls. The calls were made as follows: active = hit-call score of the fitted dose curve at least 0.9, where 1 is the maximum; inactive = score below 0.9.

In general, AC50 refers to the midpoint of the concentration-response curve, whichever way the signal moves.

The experiment is described as follows: ATG_NFI_CIS: Attagene CIS-FACTORIAL HepG2 Assay for human Nuclear Factor I (NFI) (AID 2282989). The following applies: HepG2 cis-regulatory reporter, NFI response element transcription; actives raise or lower the signal. Here is the method:
ATG_CIS is a cell-based, multiplexed-readout assay that uses HepG2, a human liver cell line, with measurements taken at 24 hours after chemical dosing in a 24-well plate.ATG_NFI_CIS is one of 52 assay component(s) measured or calculated from the ATG_CIS assay. It is designed to make measurements of mRNA induction, a form of inducible reporter, as detected with fluorescence intensity signals by Reverse transcription polymerase chain reaction (RT-PCR) and Capillary electrophoresis technology.Data from the assay component ATG_NFI_CIS was analyzed into 1 assay endpoint. This assay endpoint, ATG_NFI_CIS, was analyzed with bidirectional fitting relative to DMSO as the negative control and baseline of activity. Using a type of inducible reporter, measures of mRNA for gain or loss-of-signal activity can be used to understand the reporter gene at the transcription factor-level as they relate to the gene NFIA. Furthermore, this assay endpoint can be referred to as a primary readout, because this assay has produced multiple assay endpoints where this one serves a reporter gene function. To generalize the intended target to other relatable targets, this assay endpoint is annotated to the dna binding intended target family, where the subfamily is nuclear factor I.
Human liver HepG2 cells are transiently transfected with multiple reporter transcription units (MRTUs) in 6-well plates using FuGene 6 reagent (Roche; 3 ml FuGene/1 mg DNA). The MRTU constructs are regulated by a cis-regulating element (promoter). […] A major difference between the CIS and TRANS system is that in CIS activities of endogenous TFs are measured, whereas the TRANS assay evaluates changes in activities of exogenous, chimeric NR-Gal4 proteins. […] At the end of 24 hour incubation, total RNA was isolated using TriZol reagent (Invitrogen). The isolated RNA is then reverse-transcribed using oligo(dT) primer and Mo-MLV reverse transcriptase (Invitrogen) with DNAse I (Ambion) treatment for 30 min. The one-tenth of the produced cDNA was amplified by PCR using Taq DNA polymerase (Invitrogen) and two reporter sequence-specific primers. The PCR products were fluorescently labeled by primer extension with 6-arboxyfluorescein (6-FAM) 5'-labeled reporter sequence-specific primer (2 min at 95 C, 20 s at 68 C and 10 min at 72 C) and these products were digested with 5U of HpaI (New England Biolabs) for 2h at 37 C. The fragments were purified using Qiaquick PCR columns (Qiagen), analyzed on an ABI 3130xL genetic analyzer (Applied Biosystems) with peak positions identified by using a set of X-rhodamine (ROX)-labeled MapMarker1000 molecular weight standards (BioVentures). The raw capillary electrophoresis data was processed using Attagraph software (Attagene).
`O=C1O[C@H]([C@H](O)CO)C(O)=C1O`: the compound was called inactive.

Consider `c1ccc2occc2c1`, for which the compound was classed as inactive.

Consider `CCCCCCCC(=O)OC`, for which the compound was classed as inactive.

For `CCOCCOCCO`, the compound was classed as inactive.

Take `CCCCCCC(C=O)=Cc1ccccc1`: the AC50 was 60 µM (active) and the compound was classed as inactive.

With `O=C(N[C@@H](c1ccccc1)[C@@H]1CCCCN1)c1cccc(C(F)(F)F)c1Cl`, the call was inactive.

`CC(=O)CC(c1ccccc1)c1c(O)c2ccccc2oc1=O` (stereo not given): the result was inactive.

As for `Cc1cc(SC2=C(O)C[C@@](CCc3ccc(N)cc3)(C(C)C)OC2=O)c(C(C)(C)C)cc1CO`, the call was inactive.

Regarding `Oc1ccc(O)cc1`, the compound was called inactive.

As for `NC1CCCCC1`, the compound was called inactive.

Regarding `CC(C)c1cccc(C(C)C)c1NC(=O)NS(=O)(=O)c1cc(C(C)(C)O)co1`, the compound was classed as inactive.

For `CC(=O)S[C@H](C(=O)N[C@H]1Cc2ccccc2[C@H]2CCC[C@@H](C(=O)O)N2C1=O)C(C)C`, the result was inactive.

As for `CC(C)(O)c1ccc(CNC(=O)c2cccnc2Oc2ccc(F)cc2)cc1`, the outcome was inactive.

Take `CC(N)=O`: the compound was classed as inactive.

Regarding `Cc1c(C)c2c(c(C)c1O)CCC(C)(COc1ccc(CC3SC(=O)NC3=O)cc1)O2` (stereo not given), the call was inactive.

For `CC(=O)O`, the compound was called inactive.

As to `COc1ccc(C(=O)Nc2nc3ccccc3c(NCc3ccccc3)c2C#N)cc1`, the outcome was inactive.

With `Cc1ccc(C(C)(C)C)c(O)c1`, the AC50 is 141 µM (active).

Consider `O=C(NS(=O)(=O)/C=C/c1cccs1)c1ccc(F)cc1Br`, for which the call was inactive.

For the compound `COC(=O)CCCC(=O)OC`, the compound was called inactive.

On to `NC(=Nc1ccccc1)Nc1ccccc1`, for which the compound was classed as inactive.

On to `C/C=C/C=C/C(=O)O`, for which the compound was classed as inactive.

For `C/C=C/c1ccc(OC)cc1`, the compound was called inactive.

With `CC(=O)OC1CC(C)OC(C)O1` (stereo not given), the call was inactive.

`CCN(CC)CCOc1ccc(C(=C(Cl)c2ccccc2)c2ccccc2)cc1`: the compound was classed as inactive and the AC50 is 14.8 µM (active).

For the compound `CCCCCCCCCCCCCCCCO`, the result was inactive.

With `O=C(O)CN(CC(=O)O)CC(=O)O`, the result was inactive.

With `Nc1nc(Cl)nc2c1ncn2[C@H]1C[C@H](O)[C@@H](CO)O1`, the result was inactive.

For `CN(C)CCCN1c2ccccc2Sc2ccc(Cl)cc21`, the result was inactive.

Turning to `CC(C)OC(=O)C(C)(C)Oc1ccc(C(=O)c2ccc(Cl)cc2)cc1`, the compound was called inactive.

Consider `CCCCc1nc2cccnc2n1Cc1ccc(-c2ccccc2-c2nnn[nH]2)cc1`, for which the call was inactive.

With `O=C(Oc1ccccc1)c1cccc(C(=O)Oc2ccccc2)c1`, the result was inactive.

On to `O=C1OC(c2ccc(O)cc2)(c2ccc(O)cc2)c2ccccc21`, for which the AC50 is 22.8 µM (active).

Take `CCCCCCCCCCCCCCOS(=O)(=O)O`: the result was inactive.

Take `O=C1CCCCC1`: the compound was called inactive.

As for `COC(=O)[C@H]1[C@H]2C[C@@H]3c4[nH]c5cc(OC)ccc5c4CCN3C[C@H]2C[C@@H](OC(=O)c2cc(OC)c(OC)c(OC)c2)[C@@H]1OC`, the call was inactive.

Turning to `CC(C)COC(=O)CCCCC(=O)OCC(C)C`, the compound was called inactive.

As for `COC(=O)CCC(=O)OC`, the result was inactive.
